Data reported in PubChem BioAssay (NCATS).
Inconclusive results are not listed. Where a call stands in place of a potency, no number is given. Activity calls are given as the source filed them. Calls come from the whole dose curve; as a rule, active = well fitted curve in the direction sought with a large enough effect; inconclusive = small, poorly fitted or top-dose-only effect, or another doubt; inactive = no such curve, though single readings can be large; an effect the other way counts as inactive or inconclusive.

experiment: qHTS of pediatric cancer cell lines to identify multiple opportunities for drug repurposing: Primary screen for U-2 OS cells (AID 1347096); conditions: U-2 OS viability, CellTiter-Glo luminescence, 48 h; series mostly up to 46 µM; note: nearly all actives have a fitted effect of over 50% in size
In short: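 Viability after 48 h compound treatment at 37C, 500-1,000 cells/well, read as ATP luminescence with CellTiter-Glo. Primary screens used 11-point (MIPE, 0.78 nM-46 µM) or 8-point (NPC, 0.59 nM-46 µM) final concentrations; follow-up screens used 11-point dilutions.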

SMILES	Potency
c1ccc(-c2nc[nH]c2-c2ccccc2)cc1	inactive
CCc1ccc(C(=O)C(C)CN2CCCCC2)cc1 (stereo not given)	inactive
C=C[C@@]1(C)CC(=O)[C@]2(O)[C@@]3(C)[C@@H](O)CCC(C)(C)[C@@H]3[C@H](O)[C@H](OC(C)=O)[C@@]2(C)O1	inactive
CN1CCN(C2=Nc3ccccc3Sc3ccc(Cl)cc32)CC1	inactive
CCN(CC)CCNC(=O)COc1ccc(OC)cc1	inactive
CCCCCCCCCCCCCC(=O)OC(C)C	inactive
Cc1nc(-c2ccc(Cl)cc2)oc1COC(C)(C)C(=O)O	inactive
O=C(O)CCc1nc2ccccc2[nH]1	inactive
CCOc1ccc(NC(C)=O)cc1	inactive

experiment: qHTS of pediatric cancer cell lines to identify multiple opportunities for drug repurposing: Primary screen for Saos-2 cells (AID 1347097); conditions: Saos-2 viability, CellTiter-Glo ATP luminescence, 48 h; series mostly up to 46 µM; note: nearly all actives have a fitted effect of over 40% in size
In short: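 Following a 5-hour attachment period, cells at 500-1,000/well received compounds and were cultured for 48 hours. CellTiter-Glo was added and luminescence read to estimate viable, metabolically active cells.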

SMILES	Potency
O=C(CN1CCN(Cc2ccc3c(c2)OCO3)CC1)N1c2ccccc2Sc2ccccc21	inactive
NS(=O)(=O)Cc1noc2ccccc12	inactive
NCc1ccccc1Sc1ccccc1CO	inactive
CCC1NC(=O)c2cc(S(N)(=O)=O)c(Cl)cc2N1 (stereo not given)	inactive
CC(=O)NO	inactive
O=C(Nc1ccc([N+](=O)[O-])cc1)Nc1ccc([N+](=O)[O-])cc1	inactive
Cc1ncc(CO)c(C=O)c1O	inactive
Nc1ccc(S(=O)(=O)NCc2ccccc2)cc1	inactive
O=C(O)CCNC(=O)c1ccccc1	inactive
OCc1ccccn1	inactive
NS(=O)(=O)c1ccc(Cl)c(S(N)(=O)=O)c1	inactive
CCCN(CCC)S(=O)(=O)c1ccc(C(=O)O)cc1	inactive
CC1CCc2c(N3CCC(O)CC3)c(F)cc3c(=O)c(C(=O)O)cn1c23 (stereo not given)	inactive
COc1ccc2c(c1)c1c3n2CCN(C)C3=NCC1	inactive
CCN(CC)CCOc1ccccc1C(=O)CCc1ccccc1	inactive
CN(C)CCOC(=O)C(c1ccccc1)C1(O)CCCC1 (stereo not given)	inactive
O=C(O)P(=O)(O)O	inactive
COc1cc(NS(=O)(=O)c2ccc(N)cc2)ncn1	inactive
Cc1ccc(S(=O)(=O)NC(=O)NC2CCCC2)cc1	inactive
C=C[C@@]1(C)CC(=O)[C@]2(O)[C@@]3(C)[C@@H](O)CCC(C)(C)[C@@H]3[C@H](O)[C@H](OC(C)=O)[C@@]2(C)O1	inactive
CN1CCN(C2=Nc3ccccc3Sc3ccc(Cl)cc32)CC1	inactive
CCN(CC)CCNC(=O)COc1ccc(OC)cc1	inactive
CCCCCCCCCCCCCC(=O)OC(C)C	inactive
Cc1nc(-c2ccc(Cl)cc2)oc1COC(C)(C)C(=O)O	inactive
O=C(O)CCc1nc2ccccc2[nH]1	inactive
CCOc1ccc(NC(C)=O)cc1	inactive
